Hits are enriched below; roughly 3.1% of the tested compounds scored in any of these assays.
Peg3 promoter – Peg3 promoter activity inhibition; HeLa PEG-Prom luciferase reporter, luminescence, overnight; inhibition, % at 20 µM; hit rate 1.7% among 360,000; AID 588405;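 active means inhibition of at least 50% at 20 µM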
HIF-2a inh – HIF-2a inhibition | 786-0 RCC cells HIF-2a reporter, luciferase luminescence, overnight | inhibition, % at 18.8 µM | hit rate 0.72% among 360,000 | AID 624352;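 active means inhibition of the luminescence signal of 40% or more relative to plate controls, in a single-dose primary screen at 18.75 µM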
CF NFkB block – blocks PAF-induced NF-kB reporter in cystic fibrosis cells | KKLEB NF-kB-GFP reporter, GFP fluorescence overnight | inhibition, % at 5 µM | hit rate 0.86% among 360,000 | AID 588850;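 active means at least 50% inhibition at 5 µM, scaled per plate between neutral and stimulator controls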;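 further: PAF is a Pseudomonas aeruginosa culture filtrate used as stimulus; plate controls were PAF-stimulated DMSO wells for no effect and unstimulated DMSO wells for full effect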
C8 TRAIL sens – sensitizes caspase-8 expressing cells to TRAIL; NB7+C8 cells + TRAIL, ATPlite viability luminescence; hit rate 1% among 360,000; inhibition (viability loss, TRAIL sensitization), % at 10 µM;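 active means compounds causing at least 50% loss of cell viability in the single-dose screen, relative to plate controls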
KKLEB tox – reduces viability of KKLEB cystic fibrosis airway cells; KKLEB CF airway cells viability, ATPlite luminescence, overnight; hits give low values; cells stimulated with P. aeruginosa culture filtrate; activity change (cytotoxicity), % at 5 µM; hit rate 0.36% among 360,000;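 active means corrected activity change at or below -50% at 5 µM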
PPC-1+TRAIL kill – kills PPC-1 cancer cells in the presence of TRAIL; hit rate 0.41% among 220,000; PPC-1 cells + TRAIL, ATPLite viability luminescence; cell killing (% activity), % at 4 µM or 5 µM;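 active means cell killing above 50% in the first pass at 4 µM, then a duplicate retest at 5 µM averaging 50% or more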;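 further: plate controls were cells with TRAIL plus DMSO for no effect and medium-only wells lacking cells for full effect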
* marks the source's active call; other numbers are inactive results; . = no result shown; ! = not confirmed by another sample.

SMILES	Peg3 promoter	HIF-2a inh	CF NFkB block	C8 TRAIL sens	KKLEB tox	PPC-1+TRAIL kill
c1ccc2c(c1)cnc1ccccc12	-6	-1	0	-7	3	12
O=c1c2ccccc2cnn1-c1ccc2ccccc2c1	-135	-163	-10	51*	-4	7
CN(C)S(=O)(=O)c1cccc(NC(=O)COC(=O)c2ccc3ccccc3n2)c1	12	21	-26	-12	16	.
CN(C)c1cccc(/C=C(\C#N)c2ccccc2)c1	-283	-394	5	50*	-14	6
CN(C)CCC(=O)C(Cc1ccccc1)c1ccccc1 (stereo not drawn)	89*	14	20	-9	-5	.
Cc1ccc(C(=O)NCC(=O)NCCCc2ccccc2)cc1	-5	6	-2	0	0	.
CCCn1c(N)c(N(CCOC)C(=O)COC(=O)COc2c(C)cc(C)cc2C)c(=O)[nH]c1=O	7	5	-19	-3	-24	.
O=C(/C=C/Nc1ccccc1C(F)(F)F)c1ccco1	-323	-159	-17	59*	1	.
Cc1ccc(OC(C)C(=O)N2CC(=O)Nc3ccccc32)c(C)c1 (stereo not drawn)	4	5	7	-13	3	.
COC(=O)c1ccc(-c2nc3cc(N)ccc3o2)cc1	-121	5	-22	56*	-11	32
Cc1ccc(NC(=O)COC(=O)c2c(-c3ccccc3)noc2C)c(C)c1	7	4	-8	-6	3	.
Cc1ccc(-c2nc(Nc3ccc(O)cc3)c3ccccc3n2)cc1	59*	-143	-21	21	-1	.
CCCOc1ccc(/C=N/NC(=O)CN2CCCCC2)cc1OCC	4	11	-10	7	4	.
CCC(=O)NC(c1ccc(C)cc1)c1cc(Cl)c2cccnc2c1O (stereo not drawn)	49	2	-3	12	3	.
CC(=O)NC(C)c1cc(Cl)c2cccnc2c1O (stereo not drawn)	31	13	24	-1	-23	.
CC(=O)Nc1nc(C)c(-c2csc(Nc3ccccn3)n2)s1	-180	-210	56*!	10	-21	13
C/C(=N\NC(=O)C1COc2ccccc2O1)c1ccccn1 (stereo not drawn)	51*	-33	-4	29	-10	21
CC(C)c1ccc(NC(=O)Nc2nc(C(N)c3ccccc3Cl)cs2)cc1 (stereo not drawn)	88*	8	19	23	-16	.
CN(Cc1ccc(Cl)cc1)C(=O)CCl	18	-6	50*	-3	-57*	15
O=C(Nc1nccs1)c1cccc(N2C(=O)c3cccc4c([N+](=O)[O-])ccc(c34)C2=O)c1	110*	9	-1	13	-5	12
Oc1cccc(-c2nnc(-c3cccc(O)c3)nn2)c1	-13	-12	-2	88*	-60*	.
COc1ccc(C(=O)Nc2cccc(/C=C/c3nc4ccccc4c(=O)[nH]3)c2)cc1	28	-51	48	76*	-29	9
CCN1C(=O)C2CCCCN2c2ccc(C(=O)NCCOC)cc21 (stereo not drawn)	2	16	9	0	2	.
Cc1cccc(CNC(=O)C2CCC(=O)N(CCc3cccc(F)c3)C2)n1 (stereo not drawn)	-3	6	-5	-1	6	.
CSc1ccc(/C=C/C(=O)OCC(=O)c2ccc[nH]2)cc1	-56	-148	2	2	0	.
CCCOc1ccc2c(c1)C(=NN=C(N)N)c1cc(OCCC)ccc1-2	90*	-12	-2	39	-13	.
CCOc1ccc(/C=N/Nc2ccccn2)cc1	-222	-177	-25	59*	-3	45

Compound activity: PubChem, Sanford-Burnham Center for Chemical Genomics
